# According to PubChem BioAssay (Tox21):
# Inconclusive results are not listed. Entries that show only a call come without a potency. A number with no mark means an inactive call. Active and inactive are the calls of the source. Unless noted, the call rests on the fitted dose curve; in most records, active means well fitted curve in the direction sought with a large enough effect in the repeat runs; inconclusive means weak or mixed curves; inactive means no such curve, though single readings can be large; an effect the other way counts as inactive or inconclusive.
# Legend:
# [1] = biological target: Retinoic acid receptor RXR-alpha (Homo sapiens) (UniProt P19793); experiment: qHTS assay to identify small molecule agonists of the RXR signaling pathway (AID 1159527; calls by dose curve; further: nearly all actives have a fitted effect of over 35% in size; further: potency means the concentration at half of the fitted maximal effect)
# Retinoic acid receptor RXR-alpha (Homo sapiens), sequence (P19793 whole entry, looked up): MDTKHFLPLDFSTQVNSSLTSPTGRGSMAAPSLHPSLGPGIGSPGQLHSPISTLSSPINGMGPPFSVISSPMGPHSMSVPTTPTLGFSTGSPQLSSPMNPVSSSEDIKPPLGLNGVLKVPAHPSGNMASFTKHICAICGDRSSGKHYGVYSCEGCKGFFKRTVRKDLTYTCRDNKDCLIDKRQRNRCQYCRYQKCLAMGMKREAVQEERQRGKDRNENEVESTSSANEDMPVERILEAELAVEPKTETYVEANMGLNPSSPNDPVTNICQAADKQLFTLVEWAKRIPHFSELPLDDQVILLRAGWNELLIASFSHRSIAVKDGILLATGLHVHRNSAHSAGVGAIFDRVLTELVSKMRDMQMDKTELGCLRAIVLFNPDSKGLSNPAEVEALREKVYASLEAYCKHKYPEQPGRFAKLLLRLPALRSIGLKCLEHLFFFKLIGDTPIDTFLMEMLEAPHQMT
# Method in brief: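 Cells plated at 2,000/well, rested 5 hr at 37 C, pin-dosed with DMSO compound solutions, incubated 16 hr, then loaded with B/G FRET substrate for 2 hr at RT before dual-emission fluorescence reading.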
# [2] = qHTS assay to identify small molecule agonists of the RXR signaling pathway - cell viability counter screen (AID 1159529);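 further: HEK 293T cells carrying an RXR-alpha UAS beta-lactamase reporter; series mostly up to about 77 µM; nearly all actives have a fitted effect of over 50% in size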
# Method in brief: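 Steps: seed RXR-alpha-UAS-bla HEK 293T cells in assay medium containing 2% charcoal-stripped FBS; incubate 5 hr; add compounds in DMSO; incubate 16 hr at 37 C; after the bla read, add CellTiter-Glo and read luminescence at 30 min.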
# [3] = qHTS assay to identify small molecule antagonists of the retinoid acid receptor (RAR) signaling pathway - cell viability counter screen (AID 1159551); further: nearly all actives have a fitted effect of over 35% in size
# Method in brief: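 Seed C3RL4 cells; next day add compound, then retinol to 1 uM final; incubate 6 h at 37 C; add CellTiter-Glo; read luminescence after 30 min at RT.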
# [4] = qHTS assay to identify small molecule antagonists of the retinoic acid receptor (RAR) signaling pathway (AID 1159552; further: nearly all actives have a fitted effect of over 50% in size)
# Method in brief: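 Retinol at 1 uM final stimulated RARE-luciferase expression in C3RL4 cells exposed to test compounds for 6 hr at 37 C. Reduced luminescence, read 30 min after detection reagent, indicated pathway antagonism.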
# [5] = qHTS assay to identify small molecule agonists of the retinoic acid receptor (RAR) signaling pathway (AID 1159553); further: potency means the concentration at half of the fitted maximal effect
# Method in brief: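 Activation of retinol signaling was monitored via a RARE luciferase reporter in C3RL4 cells. After 6 hr compound treatment at 37 C, detection reagent was added for 30 min at room temperature before luminescence reading.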
# [6] = qHTS assay to identify small molecule antagonists of the estrogen related receptor (ERR) signaling pathway from Tox21 library - cell viability counter screen (AID 1224834); further: nearly all actives have a fitted effect of over 30% in size
# Method in brief: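 CellTiter-Fluor fluorescence measured; ERR cells; 17.5 h compound incubation at 37 C; 30 min reagent step.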
# [7] = biological target: Luciferin 4-monooxygenase (Photinus pyralis) (UniProt P08659); experiment: qHTS assay to identify small molecule inhibitors of firefly luciferase (AID 1224835); further: nearly all actives have a fitted effect of over 25% in size; further: potency means the concentration at half of the fitted maximal effect
# Luciferin 4-monooxygenase (Photinus pyralis), sequence (P08659 whole entry, looked up): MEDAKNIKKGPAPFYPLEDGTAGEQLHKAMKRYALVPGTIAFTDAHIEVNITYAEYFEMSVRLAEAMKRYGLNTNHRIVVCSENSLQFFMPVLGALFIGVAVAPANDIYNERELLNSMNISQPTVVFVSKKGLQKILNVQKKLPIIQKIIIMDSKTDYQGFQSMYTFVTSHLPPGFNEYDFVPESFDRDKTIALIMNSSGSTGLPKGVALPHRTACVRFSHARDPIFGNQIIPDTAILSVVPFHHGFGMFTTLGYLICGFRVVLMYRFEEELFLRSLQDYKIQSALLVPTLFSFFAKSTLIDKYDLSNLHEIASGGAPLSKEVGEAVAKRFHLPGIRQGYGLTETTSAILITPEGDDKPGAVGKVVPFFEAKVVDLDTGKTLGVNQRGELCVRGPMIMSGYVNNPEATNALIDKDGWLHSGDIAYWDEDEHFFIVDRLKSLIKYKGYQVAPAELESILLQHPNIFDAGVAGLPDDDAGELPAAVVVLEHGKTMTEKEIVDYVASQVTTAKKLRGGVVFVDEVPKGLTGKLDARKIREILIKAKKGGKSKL
# Method in brief: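 Biochemical qHTS: compounds run as interplate titrations against purified firefly enzyme, with D-luciferin and ATP each at its KM concentration. Light output recorded by CCD imaging.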
# [8] = qHTS assay to identify small molecule agonists of the constitutive androstane receptor (CAR) signaling pathway - cell viability counter screen (AID 1224836); further: series mostly up to about 92 µM; nearly all actives have a fitted effect of over 45% in size
# Method in brief: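 Cells were seeded and incubated 4 hrs. Compounds were added across 15 concentrations together with PK11195 at 0.75 uM final. Plates were incubated 23 hrs at 37 C. CellTiter-Fluor was added and fluorescence measured.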
# [9] = biological target: Nuclear receptor subfamily 1 group I member 3 (Homo sapiens) (UniProt Q14994); experiment: qHTS assay to identify small molecule antagonists of the constitutive androstane receptor (CAR) signaling pathway (AID 1224838);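 further: HepG2 cells stably expressing hCAR with CYP2B6 luciferase reporter stimulated by CITCO; nearly all actives have a fitted effect of over 40% in size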
# Nuclear receptor subfamily 1 group I member 3 (Homo sapiens), sequence (Q14994 whole entry, looked up): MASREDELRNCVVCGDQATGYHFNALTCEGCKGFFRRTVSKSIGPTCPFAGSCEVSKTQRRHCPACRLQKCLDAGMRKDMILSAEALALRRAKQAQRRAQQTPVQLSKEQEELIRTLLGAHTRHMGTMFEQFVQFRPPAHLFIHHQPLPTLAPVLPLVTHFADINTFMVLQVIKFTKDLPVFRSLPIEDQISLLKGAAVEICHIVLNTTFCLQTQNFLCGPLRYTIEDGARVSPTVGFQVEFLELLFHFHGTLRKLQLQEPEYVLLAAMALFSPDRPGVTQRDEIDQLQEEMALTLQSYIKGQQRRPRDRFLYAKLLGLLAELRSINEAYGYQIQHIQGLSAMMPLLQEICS
# Method in brief: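 Reporter luminescence was quantified after 24 h exposure of hCAR/CYP2B6-2.2kb double-stable HepG2 cells to compounds at 15 concentrations in the presence of 50 nM CITCO final.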
# [10] = biological target: Nuclear receptor subfamily 1 group I member 3 (Homo sapiens) (UniProt Q14994); experiment: qHTS assay to identify small molecule agonists of the constitutive androstane receptor (CAR) signaling pathway (AID 1224839);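 further: HepG2 cells stably carrying human CAR and a CYP2B6 luciferase reporter; series mostly up to about 92 µM; nearly all actives have a fitted effect of over 15% in size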
# Method in brief: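 Cells were plated and incubated 4 hrs, then dosed with compounds at 15 concentrations. PK11195 was added to 0.75 uM final. After 24 hrs at 37 C, luciferase luminescence was measured.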
# [11] = qHTS assay to identify small molecule antagonists of the estrogen related receptor signaling pathway with the pleiotropic PPARgamma coactivator (PGC) from Tox21 10K library (AID 1224841; call rule not given here; further: series mostly up to about 92 µM; actives are mostly falling curves and most rising ones were filed inactive; nearly all actives have a fitted effect of over 50% in size)
# Method in brief: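 Each well held 2,000 PGC/ERR cells, pre-incubated six hours (37 C, 5% CO2). Test substances in DMSO were added by pin tool and left for 18 h at 37 C before luciferase detection by One-Glo.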
# [12] = qHTS assay to identify small molecule agonists of the estrogen related receptor signaling pathway with the pleiotropic PPARgamma coactivator (PGC) from Tox21 10K library (AID 1224842); further: nearly all actives have a fitted effect of over 15% in size
# Method in brief: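 PGC/ERR reporter cell line, 2,000 cells per well, incubated 6 h at 37 C before 23 nL compound in DMSO was added. After 18 h at 37 C, One-Glo luminescence read following 30 min at room temperature.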
# [13] = qHTS assay to identify small molecule antagonists of the constitutive androstane receptor (CAR) signaling pathway - cell viability counter screen (AID 1224837); further: series mostly up to about 92 µM; nearly all actives have a fitted effect of over 45% in size
# Method in brief: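 Using CellTiter-Fluor, viability is scored in HepG2 cells stably carrying hCAR and a 2.2kb CYP2B6 reporter after 23 hr compound exposure across 15 concentrations, with CITCO present at 50 nM.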
# [14] = qHTS assay to identify small molecule antagonists of the estrogen related receptor signaling pathway with the pleiotropic PPARgamma coactivator (PGC) from Tox21 10K library - cell viability counter screen (AID 1224840; active means well fitted cell-killing curve with a large enough effect in the repeat runs, not every such curve was filed as active; further: nearly all actives have a fitted effect of over 40% in size)
# Method in brief: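 Here the PGC/ERR cells serve as a cytotoxicity control: they are exposed to compounds for 17.5 hours at 37 C, and live-cell signal is quantified using CellTiter-Fluor fluorescence.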
# [15] = qHTS assay to identify small molecule antagonists of the estrogen related receptor (ERR) signaling pathway - cell viability counter screen (AID 1224818);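 further: series mostly up to about 46 µM; viability measured after 17.5 h of compound exposure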
# Method in brief: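 In the same ERR cell assay, compound-treated wells (17.5 h, 37 C) were multiplexed with a fluorogenic viability reagent, CellTiter-Fluor, read after 30 min to flag cytotoxic substances.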
# [16] = qHTS assay to identify small molecule antagonists of the estrogen related receptor (ERR) signaling pathway (AID 1224819;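 further: luminescence from an ERR-driven luciferase reporter measured with One-Glo reagent; series mostly up to about 46 µM; nearly all actives have a fitted effect of over 50% in size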)
# Method in brief: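 qHTS in ERR cells, 2,000/well, 1536 format. Cpd (DMSO) added after 6 h settle, 18 h 37 C. One-Glo luminescence, 30 min RT.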
# [17] = qHTS assay to identify small molecule agonists of the estrogen related receptor (ERR) signaling pathway (AID 1224820)
# Method in brief: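 ERR reporter cell line (from NTP), 2,000 cells/well, incubated 6 h before compound addition, then 18 h at 37 C. Luminescence measured 30 min after One-Glo reagent at room temperature.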
# [18] = tested on: estrogen-related receptor alpha (ERRalpha) with PGC-1alpha coactivator, human; experiment: qHTS assay to identify small molecule antagonists of the estrogen related receptor signaling pathway with the pleiotropic PPARgamma coactivator (PGC) (AID 1224821; calls by dose curve)
# Method in brief: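 PGC/ERR reporter cell line, plated 6 h before compound addition, then exposed 18 h at 37 °C. Luciferase activity read by luminescence 30 min after One-Glo addition; decrease indicates antagonism.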
# [19] = qHTS assay to identify small molecule antagonists of the estrogen related receptor signaling pathway with the pleiotropic PPARgamma coactivator (PGC) cell viability counter screen (AID 1224822; further: series mostly up to about 46 µM)
# Method in brief: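 Compounds in DMSO, with positive and negative controls, were applied to PGC/ERR cells (2,000/well) and left 17.5 h at 37 C before CellTiter-Fluor detection.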
# [20] = qHTS assay to identify small molecule agonists of the estrogen related receptor signaling pathway with the pleiotropic PPARgamma coactivator (PGC) (AID 1224823)
# Method in brief: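 PGC/ERR reporter cells seeded 6 h, then exposed to compounds (23 nL in DMSO) for 18 h at 37 C. One-Glo luciferase luminescence read after 30 min at room temperature.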
Structure (SMILES),Potency [1],Potency [2],outcome [3],Potency [4],Potency [5],Potency [6],Potency [7],Potency [8],Potency [9],Potency [10],Potency [11],Potency [12],Potency [13],Potency [14],outcome [15],outcome [16],outcome [17],outcome [18],outcome [19],outcome [20]
COc1ccccc1OCC(O)COC(N)=O (stereo unspecified),inactive,inactive,inactive,inactive,inactive,inactive,inactive,inactive,inactive,inactive,inactive,inactive,–,–,–,–,–,–,–,–
O=C1Nc2ccc([N+](=O)[O-])cc2C1=O,inactive,inactive,inactive,inactive,inactive,–,inactive,inactive,inactive,inactive,–,–,inactive,inactive,–,–,–,–,–,–
CCOC(=O)c1ccccc1O,inactive,inactive,inactive,inactive,inactive,inactive,inactive,inactive,–,–,inactive,inactive,inactive,inactive,–,–,–,–,–,–
CC(C)S,inactive,inactive,inactive,inactive,inactive,inactive,inactive,inactive,–,–,inactive,inactive,inactive,inactive,–,–,–,–,–,–
C1CCOC1,inactive,inactive,inactive,inactive,inactive,inactive,–,inactive,inactive,–,inactive,inactive,inactive,inactive,–,–,–,–,–,–
CCCCCOc1ccc(C2SC(=O)NC2=O)cc1OCC (stereo unspecified),5.35 µM (active),inactive,inactive,inactive,21.1 µM (active),inactive,–,inactive,inactive,–,–,–,inactive,inactive,–,–,–,–,–,–
CCOC(=O)C(Br)c1ccccc1 (stereo unspecified),inactive,inactive,inactive,inactive,inactive,inactive,–,inactive,inactive,inactive,–,–,–,inactive,–,–,–,–,–,–
CCCNC(C)(C)COC(=O)c1ccccc1,inactive,inactive,inactive,inactive,inactive,inactive,inactive,inactive,inactive,–,inactive,inactive,–,–,–,–,–,–,–,–
O=C1C=CC(=O)O1,inactive,inactive,inactive,inactive,inactive,inactive,inactive,inactive,–,–,inactive,inactive,–,inactive,–,–,–,–,–,–
CC(C)(CO)[C@@H](O)C(=O)NCCC(=O)O,inactive,inactive,inactive,inactive,inactive,inactive,inactive,inactive,–,–,inactive,inactive,inactive,–,–,–,–,–,–,–
CCCC(CCC)(C(=O)OCC)C(=O)OCC,inactive,inactive,inactive,inactive,inactive,inactive,inactive,inactive,inactive,inactive,–,–,–,inactive,–,–,–,–,–,–
Cc1onc(-c2ccccc2)c1C(=O)Cl,inactive,inactive,inactive,inactive,inactive,inactive,inactive,–,–,–,–,–,inactive,inactive,–,–,–,–,–,–
CCCCC1CCC(=O)O1 (stereo unspecified),inactive,inactive,inactive,inactive,inactive,inactive,inactive,inactive,–,–,inactive,inactive,inactive,inactive,–,–,–,–,–,–
O=C1CCN(c2ccccc2)N1,inactive,inactive,inactive,inactive,inactive,–,inactive,inactive,inactive,inactive,inactive,inactive,–,–,–,–,–,–,–,–
CO[Si](C)(C)OC,inactive,inactive,inactive,inactive,inactive,inactive,inactive,inactive,inactive,–,inactive,inactive,–,inactive,–,–,–,–,–,–
CN1CCN(c2c(F)cc3c(=O)c(C(=O)O)cn4c3c2SCC4)CC1,inactive,inactive,inactive,inactive,inactive,inactive,inactive,inactive,–,inactive,–,–,–,inactive,–,–,–,–,–,–
OCC(CBr)(CBr)CBr,inactive,inactive,inactive,–,inactive,inactive,70.7 µM (active),inactive,inactive,–,–,–,inactive,–,–,–,–,–,–,–
COc1cc(Cl)ccc1Cl,–,inactive,inactive,inactive,inactive,inactive,inactive,inactive,inactive,–,–,–,inactive,inactive,–,–,–,–,–,–
CCCCNc1ccc(C(=O)OCCN(CC)CC)cc1,inactive,–,inactive,–,–,inactive,inactive,inactive,inactive,–,inactive,inactive,–,inactive,–,–,–,–,–,–
O=C(O)[C@@H](O)[C@H](O)[C@H](O)[C@@H](O)C(=O)O,inactive,–,inactive,–,–,inactive,inactive,inactive,–,–,inactive,inactive,inactive,–,–,–,–,–,–,–
CC1=C(CC(=O)O)c2cc(F)ccc2/C1=C\c1ccc(S(C)(=O)=O)cc1,–,inactive,inactive,inactive,inactive,inactive,inactive,inactive,inactive,–,inactive,inactive,inactive,inactive,inactive,inactive,inactive,inactive,inactive,inactive
